Source: PMC4552634, “A New Set of Chemical Starting Points with Plasmodium falciparum Transmission-Blocking Potential for Antimalarial Drug Discovery” (PLoS ONE, 2015)
About 3,200 (25%) of roughly 13,000 compounds showed an effect of 50% or more. The list shows a part of the results.

What follows are compounds tested on P. falciparum stage V gametocytes. Conditions: 48 h, 5 µM; inhibitor.
Parameters: BacTiter-Glo ATP luminescence viability of purified stage V gametocytes in 384-well plates, per cent inhibition versus DMSO

Row | SMILES | % Inhibition
1 | Oc1[nH]c2ccccc2c1N=NC(=S)N1CCOCC1 [TCMDC-124263] | 29.38%
2 | CCN1CCC(N(Cc2ccc(-c3ccc(C(F)(F)F)cc3)cc2)C(=O)Cn2c(CCc3cccc(F)c3F)cc(=O)c3ccc(OCc4ccccc4)cc32)CC1 [TCMDC-141292] | 107.3%
3 | O=C(NOCc1ccccc1)c1cc(Cl)ccc1O [TCMDC-131603] | 3.846%
4 | COc1ccc(C(=O)NCc2ccccc2-c2ccc(C(C)(C)C)cc2)cc1O [TCMDC-136716] | -20.55%
5 | Cc1nnsc1C(=O)Nc1cccc(-c2ccc(-c3nc4ccccc4[nH]3)s2)c1 [TCMDC-137079] | 9.217%
6 | CCNc1cc(C(=O)N[C@@H](Cc2ccccc2)[C@H](O)CNC2CCC(F)(F)CC2)c(F)c(N2CCCCS2(=O)=O)c1 [TCMDC-135448] | 35.59%
7 | CO/N=C(\C)c1ccc2c(c1)CCN(CCC1CCC(NC(=O)/C=C/c3ccc(F)cc3)CC1)CC2 (stereo not shown) [TCMDC-139922] | -74.19%
8 | COCCCNC(=O)[C@H]1CNCCN1C(=O)c1ccccc1 [TCMDC-141239] | -7.699%
9 | NC1=NC2(CCCCC2)N(OCCCCCCN2C(=O)c3ccccc3C2=O)C(N)=N1 [TCMDC-140537] | 2.277%
10 | CCn1cc(C=C2Oc3c(ccc(O)c3CN3CCCCC3)C2=O)c2cc(OC)ccc21 [TCMDC-124887] | 12.33%
11 | ON=C(c1nc2ccccc2[nH]1)c1nc2ccccc2[nH]1 [TCMDC-125758] | 102.3%
12 | CCCN(CCC)C(=O)c1cc(C(=O)N[C@@H](Cc2ccccc2)[C@H](O)CNC2CC2)cc(N2CCCCS2(=O)=O)c1 [TCMDC-138892] | 8.102%
13 | O=C(Nc1ccccc1)c1ccc(-c2cc3ccncc3cc2OC2CCNCC2)s1 [TCMDC-134227] | 77.06%
14 | CCc1cn2c3c(cc(C(=O)N[C@@H](Cc4cc(F)cc(F)c4)[C@H](O)CNC4CCCCC4)cc13)N(C)S(=O)(=O)CC2 [TCMDC-135672] | 90.03%
15 | COc1ccc(C(=O)Nc2ccc3nc(N4CCCCC4)cc(C)c3c2)cc1[N+](=O)[O-] [TCMDC-125448] | -8.807%
16 | N#Cc1ccc(N2CCN(Cc3ccc(-c4ccc(-c5nc6ccccc6[nH]5)s4)cc3)CC2)nc1.O=C(O)C(F)(F)F [TCMDC-133119] | -24.51%
17 | O=C(Nc1cccc(CN2CCCN(Cc3ccsc3)CC2)c1)c1ccc(-c2ccccc2)cc1 [TCMDC-141840] | 82.52%
18 | CCCN(CCC)C(=O)c1cc(-c2cccc(C)c2)nc2ccccc12 [TCMDC-124452] | -15.82%
19 | O=C(Cc1ccc(-c2ccccc2)cc1)N[C@H]1CCN(Cc2ccc(OCCCN3CCCCC3)cc2)C1 [TCMDC-141776] | 70.4%
20 | CC(=O)Nc1cccc(C(=O)Nc2cccc(-c3cccc(-c4nc5ccccc5[nH]4)c3)c2)c1 [TCMDC-132134] | -16.76%
21 | COc1ccccc1CNCC(O)c1cc(C(F)(F)F)ccc1C(F)(F)F (stereo not drawn) [TCMDC-140376] | 33.11%
22 | O=C(NCCCCN1CCC(c2ccc3c(c2OCC2COCO2)CCCC3)CC1)c1ccc(-c2ccc(C(F)(F)F)cc2)cc1 (stereo not shown) [TCMDC-138770] | 14.16%
23 | CN1CCCc2ccc(NC(=O)C=Cc3ccc(-c4ccc(F)cc4F)o3)cc2C1 [TCMDC-134124] | 39.53%

Row | SMILES | % Inhibition
24 | O=C(/C=C/c1ccc(Cl)c(Cl)c1)NCCCCCN1CC[C@H](NC(=O)c2sc3ccccc3c2Cl)C1 [TCMDC-139562] | 48.14%
25 | O=C(NCc1ccc(F)cc1)Nc1cccc(-c2ccc(-c3nc4ccccc4[nH]3)cc2)c1 [TCMDC-133300] | 7.874%
26 | CC1(C)N=C(N)NC(NOCc2ccc(Cl)c(Cl)c2)=N1 [TCMDC-131606] | -8.519%
27 | Cc1cc(N[C@@H](Cc2ccccc2)C(=O)NCCOc2ccccc2)nc(NCCOc2ccccc2)n1 [TCMDC-134759] | 76.97%
28 | CN(C(=O)Cc1ccc(Cl)cc1)C1CCN(CCCCCNC(=O)/C=C/c2ccc(Cl)c(Cl)c2)CC1 [TCMDC-139988] | -15.24%
29 | CN1CCN(CCCN(Cc2ccc(-c3ccc(CNCCc4ccccc4)cc3)cc2)C(=O)c2cccs2)CC1 [TCMDC-140752] | 86.87%
30 | COc1cc(NC(=O)c2cc3c(C)nn(-c4cccc(C(F)(F)F)c4)c3s2)cc(OC)c1OC [TCMDC-123615] | -65.38%
31 | CCN1CCC(N(Cc2ccc(-c3ccc(C(F)(F)F)cc3)cc2)C(=O)Cn2c(SCc3ccc(F)cc3)nc(=O)c3c2CCC3)CC1 [TCMDC-140976] | 69.1%
32 | Cc1noc(C)c1-c1cccc(CNCc2ccc(-c3cccc(-c4nc5ccccc5[nH]4)c3)cc2)c1.O=C(O)C(F)(F)F [TCMDC-132565] | -39.99%
33 | Cc1cccc(C(O)CNc2ccnc(Nc3cccc(-c4csc(C)n4)c3)n2)c1 (stereo not drawn) [TCMDC-136568] | -28.27%
34 | O=S(=O)(Nc1cccc(CCN2CCC(N3CCCCC3)CC2)c1)c1ccccc1C(F)(F)F [TCMDC-134070] | 2.875%
35 | CCCCCN1CCCCC(NS(=O)(=O)c2ccc(C(=O)Nc3cccc(C(F)(F)F)c3)cc2)C1 (stereo not shown) [TCMDC-132778] | -0.2647%
36 | Cc1ccccc1Cn1ccc2c3c(N)nc(N)nc3ccc21 [TCMDC-137812] | 70.17%
37 | FC(F)(F)c1ccc(NC(=S)N2CCC(CCN3CCC(c4c[nH]c5ccccc45)CC3)CC2)cc1 [TCMDC-140188] | 107.1%
38 | O=C(NC1CCCCC1)c1csc(C2CCCN(C(=O)c3ccc(O)c(-c4cccc(C(F)(F)F)c4)c3)C2)n1 (stereo not shown) [TCMDC-140156] | 5.189%
39 | COC(=O)c1ccc2nc(-c3ccc(C(=O)NCc4ccc(Cl)c(Cl)c4)cc3)[nH]c2c1 [TCMDC-140445] | 73.87%
40 | CC(Cc1ccc(NS(=O)(=O)c2ccc(CC(C)NCCc3cccc(Cl)c3)cc2)cc1)NCCc1cccc(Cl)c1 (stereo not drawn) [TCMDC-139797] | 48.75%
41 | COc1cccc(-c2cnc(-c3ccncc3)nc2C2CCN(Cc3ccc(NC(C)=O)cc3)CC2)c1 [TCMDC-124592] | 1.604%
42 | COC(=O)c1cc(OC2CCOC2=O)cc2c1OC(C)(C)O2 (stereo not shown) [TCMDC-131234] | 42.88%
43 | CC(C)CCN1CCCN(Cc2ccc(C(=O)Nc3ccc(C(C)(C)C)cc3)cc2)CC1 [TCMDC-136444] | 35.23%
44 | O=C(NCCCCCN1CCC(c2c[nH]c3ccccc23)CC1)Nc1cccc(Cl)c1 [TCMDC-139167] | 82.38%
45 | CS(=O)(=O)Nc1ccc2c(C3CCN(CC4CCN(C(=O)/C=C/c5ccc(Cl)c(Cl)c5)CC4)CC3)c[nH]c2c1 [TCMDC-139959] | -60.99%
46 | Fc1cc(CN2CCCC2)ccc1OCCCN1CCN(c2cccc(Cl)c2Cl)CC1 [TCMDC-137001] | 7.626%

Row | SMILES | % Inhibition
47 | CC1(C)N=C(N)N=C(N)N1OCCCOc1cccc2ccccc12 [TCMDC-131626] | 30.73%
48 | CCN(CC)CCN(Cc1ccc(-c2ccc(C(F)(F)F)cc2)cc1)C(=O)Cn1c(CCc2cc(F)cc(F)c2F)nc(=O)c2ccccc21 [TCMDC-140955] | 88.67%
49 | CCc1ccc(NC(=O)c2cccc(CN3CCCN(Cc4cccc(O)c4)CC3)c2)cc1 [TCMDC-135989] | -33.27%
50 | COc1ccccc1-c1csc(C(=O)NCC2CCN(Cc3ccc(C(C)(C)C)cc3)C2)c1 (stereo not shown) [TCMDC-134511] | -88.72%
51 | COc1ccc(-c2cnc3[nH]cc(-c4ccc(C(=O)O)c(C)c4)c3c2)cn1 [TCMDC-136360] | 34.92%
52 | CN1CCN(c2ccnc3ccc(NC(=O)Nc4ccc5ccccc5c4)cc23)CC1 [TCMDC-139343] | -1.403%
53 | CCc1ccc(-n2c(NC(=O)c3ccccc3)nc3ccc(S(=O)(=O)NC(C)C(C)C)cc32)cc1 (stereo not shown) [TCMDC-136236] | 39.19%
54 | N#Cc1ccc(NC(=NC2CCCc3ccccc32)Nc2ccc(-c3ccccc3)cc2)c(O)c1 (stereo not shown) [TCMDC-140207] | -97.78%
55 | CCC(CC)N1C(=O)C(c2ccccc2)(c2ccccc2)N=C1N [TCMDC-136516] | -14.59%
56 | O=C(Nc1cccc(Cl)c1Cl)Nc1ccnc2ccccc12 [TCMDC-139462] | 3.661%
57 | O=[N+]([O-])c1cccc(C=NNc2nc(Nc3ccccc3)nc(Nc3ccccc3)n2)c1 [TCMDC-125797] | 40.05%
58 | COc1ccc(C(=O)NCCCCN2CCC(c3ccc4c(c3OC)CCCC4)CC2)cc1-c1ccc(C(F)(F)F)cc1 [TCMDC-138700] | -81.5%
59 | O=c1[nH]c(NCCCNCc2cc3c(Cl)cc(Cl)cc3[nH]2)nc2ccsc12 [TCMDC-139925] | -0.4742%
60 | Cc1cccc(N2CCN(C3CCC(NC(=O)c4cc5ccccc5[nH]4)CC3)CC2)c1C (stereo not drawn) [TCMDC-132891] | -4.538%
61 | COc1ccccc1CNC(=O)C(=O)Nc1c(-c2ccccc2)[nH]c2ccccc12 [TCMDC-124999] | -88.11%
62 | COc1cc(CN2CCC(C(=O)Nc3ccc(-c4cccc(C)c4)cc3)CC2)ccc1O [TCMDC-124633] | 46.38%
63 | CCCCCCCCCCNCC(O)c1ccc(O)c(C(=O)OC)c1 (stereo not drawn) [TCMDC-132043] | 1.141%
64 | N#Cc1ccccc1N1CCN(C2CCC(NC(=O)c3n[nH]c4cc(C(F)(F)F)ccc34)CC2)CC1 (stereo not shown) [TCMDC-134100] | -13.75%
65 | CCCc1ccccc1OCC(O)CN(C1CCCC1)C1CCCC1 (stereo not shown) [TCMDC-131423] | -5.815%
66 | COC(=O)c1ccc(CC(C)NCC(O)c2cccc(C(F)(F)F)c2)cc1C (stereo not drawn) [TCMDC-131470] | 8.047%
67 | O=C(NC1CCN(Cc2ccccc2)CC1)c1cccc(-c2cc3cc(Cl)c(Cl)cc3[nH]2)c1 [TCMDC-141290] | -1.614%
